Screening results from PubChem.
The list is not random: actives were taken first. Their share in the collection is about 3.5%.
FBW7 act = activators of human E3 ligase FBW7 | Q969H0 | normalized activity (activation), % at 26.1 µM | AID 1259310 | AlphaScreen FBW7–phospho-cyclin E peptide binding, activator screen | actives 0.13% (n = 650,000); in the data active = normalized activity above about 1.9%;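 also: purified mutant Fbw7 with reduced substrate affinity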
TEAD-YAP inh = TEAD-YAP interaction inhibition | HEK-TIYL cells, TEAD-Gal4/YAP UAS-luciferase luminescence | inhibition, % at 9.12 µM | actives 1.4% (n = 640,000) | AID 1259422; in the data active = inhibition above about 32%;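 also: 0% = median of test compound wells and 100% = reference inhibitor wells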
GPR151 ag = activates the human receptor GPR151; Q8TDV0; PathHunter beta-arrestin GPR151 cells, luminescence; activation, % at 11.2 µM; actives 1% (n = 650,000); AID 1508602; in the data active = activation above about 4.9%;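 also: 0% = median of compound wells and 100% = cells with positive control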
MITF inh = blocks human microphthalmia-associated transcription factor; actives 0.91% (n = 650,000); O75030; AID 1259374; AlphaScreen MITF homodimerization, bead proximity signal; inhibition, % at 2.6 µM; in the data active = inhibition above about 50%;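 also: 0% = vehicle wells with protein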
GPR151 conf act = human GPR151 activation, confirmation screen. shares compounds with GPR151 ag. GPR151 PathHunter beta-arrestin cells, luminescence, 90 min; % of EA-reagent control over plate median. activation, % at 11.2 µM. 6,700 tested, under 10 active;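 active = mean percent activation across replicates above the confirmation screen cutoff of 4.91%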
GPR119 counter = GPR119 activation, counter-screen for GPR151 activators | shares compounds with GPR151 ag | GPR119 PathHunter beta-arrestin cells, luminescence, 90 min; 0 = compound-well median, 100 = enzyme-acceptor control | activation, % at 11.2 µM | actives 0.3% (n = 6,700) | AID 1508611;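 active = mean percent activation in the counterscreen above 29.09%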;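 also: counterscreen on off-target GPR119 to flag nonselective hits from the GPR151 activator screen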
Target sequence (Q8TDV5 whole entry, looked up): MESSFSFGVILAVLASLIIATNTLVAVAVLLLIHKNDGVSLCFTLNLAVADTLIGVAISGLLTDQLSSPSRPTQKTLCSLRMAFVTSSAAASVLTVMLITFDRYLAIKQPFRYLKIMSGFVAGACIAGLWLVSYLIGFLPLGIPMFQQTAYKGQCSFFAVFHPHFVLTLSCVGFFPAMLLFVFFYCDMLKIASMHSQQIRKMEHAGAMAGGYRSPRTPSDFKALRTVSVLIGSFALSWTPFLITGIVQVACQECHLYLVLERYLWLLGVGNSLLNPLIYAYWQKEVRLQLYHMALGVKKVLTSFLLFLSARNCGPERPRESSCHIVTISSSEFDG
The depositor's hits bear a star; . = no result shown.

SMILES	FBW7 act	TEAD-YAP inh	GPR151 ag	MITF inh	GPR151 conf act	GPR119 counter
COc1ccc(NCc2ccc(OC)c(OC)c2OC)cc1Cl	0	-31	7.9*	17	1	15
O=C(NS(=O)(=O)c1ccccc1)c1cccc(Br)c1	0	1	5.9*	12	0	-18
COc1ccccc1-c1nnc2sc(-c3cc(OC)c(OC)c(OC)c3)nn12	0	2	-1	5	.	.
Cn1c(=O)oc2cc(S(=O)(=O)N3CCN(C4CCCCC4)CC3)ccc21	0	-12	-1	4	.	.
O=C(NOC(=O)c1ccccc1Br)c1ccc(Cl)cc1	0	8	8.0*	-10	0	6
COc1cccc(CNC(=O)c2cc3ccc(-c4ccncc4)cc3[nH]2)c1	0	-3	-2	12	.	.
COc1cccc(CNC(=O)c2cc3ccc(-c4ccncc4)nc3[nH]2)c1	0	-14	5.2*	4	0	2
CCC(C)c1ccc(NC(=O)N2CCOCC2)cc1 (centres undefined)	0	-57	5.4*	12	-1	-8
Cc1cccc(C)c1OCCCCN1CCOCC1	0	-4	0	13	.	.
OC(COCc1ccc2c(c1)OCO2)CN1CCN(Cc2ccccc2)CC1 (centres undefined)	0	2	6.9*	1	0	-2
O=C(CN1CCCC(O)C1)N1c2ccccc2Sc2ccc(C(F)(F)F)cc21 (centres undefined)	0	2	9.5*	23	0	-4
C=CCNC(=O)C(C)(C)Oc1ccc(Cl)cc1	0	-5	0	19	.	.
Cc1cccc(NC(=O)CSc2nc3c(c(=O)n2-c2ccc(F)cc2)SCC3)c1	0	3	6.5*	-13	0	-2
CCc1cccc(NC(=O)C2CCCC2)c1	0	-17	10*	7	0	-11
COc1cccc(CNC(=O)c2cc3ccc(-c4ccncc4)cc3n2C)c1	0	-7	7.8*	16	1	-1
O=C(c1ccccc1[N+](=O)[O-])N1CC2C3C=CC(C3)C2C1 (centres undefined)	0	5	0	-2	.	.
Cc1ccc(/C=C/C(=O)OCc2csc(-c3ccccc3)n2)o1	0	0	0	4	.	.
Cn1c(=O)oc2cc(S(=O)(=O)N3CCC(N4CCCCC4)CC3)ccc21	0	-4	5.9*	16	-1	-9
Cc1ccc(NC(=O)N2CCOCC2)cc1	0	-3	-1	-11	.	.
O=[N+]([O-])c1cccc(Cl)c1CSc1nnnn1-c1ccccc1	0	7	6.2*	7	0	2
CN(C)/N=C/c1ccc(OC(=O)c2ccccc2Cl)cc1	0	-5	-1	7	.	.
C=CCC1C=CCC(CC=C)N1C(=O)c1ccccc1[N+](=O)[O-] (centres undefined)	0	1	9.2*	-4	0	-2
CC(CCc1ccccc1)NCc1ccc2c(c1)OCO2 (centres undefined)	0	-14	1	-5	.	.
COc1ccc(NC(=O)CSc2nc3c(sc(=S)n3-c3ccccc3)c(=O)n2-c2ccc(OC)c(OC)c2)c(OC)c1	0	9	2	4	.	.
CN(C)c1ncnc2c1C(c1ccc([N+](=O)[O-])cc1)c1c(ncnc1N(C)C)O2	0	-7	6.2*	8	0	-6
SMILES	FBW7 act	TEAD-YAP inh	GPR151 ag	MITF inh	GPR151 conf act	GPR119 counter
Cc1ccc(NC(=O)c2cnc(SCc3cccnc3)n(C)c2=O)cc1C	0	-29	10.0*	-7	-1	-18
O=C(NNC(=O)c1ccccc1Br)c1ccc(Cl)cc1	0	-14	1	-5	.	.
OC(COc1ccccc1)CN1CCN(Cc2ccc3c(c2)OCO3)CC1 (centres undefined)	0	8	8.4*	15	-1	-8
COc1cccc(CNC(=O)c2cc3ccc(-c4cn[nH]c4)cc3n2CCCO)c1	0	-7	5.5*	5	0	8
COc1ccc(-c2csc(NC(=O)c3ccccc3OC)c2C(=O)O)cc1	0	3	1	1	.	.
O=[N+]([O-])c1cccc(Cl)c1CSc1nnnn1-c1cccc2ccccc12	0	4	0	14	.	.
Cc1nnc2ccc(SCC(=O)N3CCN(Cc4ccc5c(c4)OCO5)CC3)nn12	0	-6	5.7*	16	1	5
O=[N+]([O-])c1ccc(/C=C/c2nn3c(Cc4ccccc4)nnc3s2)cc1	0	7	0	11	.	.
Cc1ccccc1N(CC(=O)N1CCCC1)S(=O)(=O)c1ccc(Cl)cc1	0	-12	0	19	.	.
O=C(N1CCOCC1)N1CCN(Cc2ccc3c(c2)OCO3)CC1	0	11	6.1*	7	0	-4
COc1ccccc1-c1nnc2sc(-c3ccc4c(c3)OCCO4)nn12	-1	53*	5.7*	-10	1	9
Cc1ccccc1N(CC(=O)N1CCOCC1)S(=O)(=O)c1ccc(Cl)cc1	0	4	14*	-6	1	3
O=C1NC2(CCN(C(=O)c3ccc(CN4CCCC4)o3)CC2)Nc2ccc(Cl)cc21	0	-8	0	-4	.	.
CCN1CCN(CC(O)COCc2ccc3c(c2)OCO3)CC1 (centres undefined)	0	5	0	11	.	.
